Results published in PubChem BioAssay AID1159580 (chemical genetic matrix, 2015).
“And” between values parts separate entries of the source, which are not always exact repeats. Equal entries are not always repeated. Out of some 5,500 compounds screened, about 2,000 (36%) were called active. Not shown: some 18% with an inconclusive outcome. Cut-off read from the data, not from the text of the source: active = normalized growth mostly below about 0.91 (no sharp cut-off); inconclusive = no clear call, values can overlap the other calls; inactive = mostly above about 0.92. The list shows a part of the results.

Assay: chemical genetic growth profiling, strain panel (AID 1159580);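 note: tested at 20 µM; growth read once vehicle control cultures reached saturation at 30 °C; 1 = growth at the plate median or of vehicle wells; lower values mean less growth of the strain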
Settings: S. cerevisiae deletion strains, growth OD

Measured: normalized growth

CC(=O)S[C@@H]1CC2=CC(=O)CC[C@]2(C)[C@H]2CC[C@@]3(C)[C@@H](CC[C@@]34CCC(=O)O4)C12 (some centres undefined)
inactive: locus YAL013W, strain DEP1, active compounds read low 1 | locus YAL021C, strain ccr4, active compounds read low 1.01 | locus YAL026C, strain drs2, active compounds read low 1.01 | locus YAL030W, strain snc1, active compounds read low 1.01 | locus YBL061C, strain skt5, active compounds read low 1.02 | locus YBR009C, strain hhf1, active compounds read low 0.98 | locus YBR021W, strain FUR4, active compounds read low 0.992 | locus YBR023C, strain chs3, active compounds read low 1.01 | locus YBR171W, strain sec66, active compounds read low 1.03 | locus YBR229C, strain ROT2, active compounds read low 0.997 | locus YBR231C, strain swc5, active compounds read low 1.04 | locus YBR279W, strain paf1, active compounds read low 1.01 | locus YCL011C, strain gbp2, active compounds read low 0.984 | locus YCL016C, strain dcc1, active compounds read low 0.993 | locus YCL029C, strain bik1, active compounds read low 1.03 | locus YCL061C, strain MRC1, active compounds read low 1.04 | locus YCL069W, strain vba3, active compounds read low 1.01 | locus YCR088W, strain abp1, active compounds read low 1.01 | locus YDL005C, strain med2, active compounds read low 1.01 | locus YDL035C, strain GPR1, active compounds read low 1.01 | locus YDL040C, strain nat1, active compounds read low 1.01 | locus YDL074C, strain BRE1, active compounds read low 1.01 | locus YDL101C, strain DUN1, active compounds read low 1.01 | locus YDL134C, strain PPH21, active compounds read low 1.01 | locus YDL185W, strain tfp1, active compounds read low 1.01 | locus YDL192W, strain arf1, active compounds read low 1.03 | locus YDR001C, strain nth1, active compounds read low 1 | locus YDR069C, strain doa4, active compounds read low 1.03 | locus YDR101C, strain arx1, active compounds read low 1.03 | locus YDR137W, strain rgp1, active compounds read low 1 | locus YDR150W, strain NUM1, active compounds read low 1 | locus YDR159W, strain sac3, active compounds read low 0.972 | locus YDR162C, strain NBP2, active compounds read low 1 | locus YDR195W, strain ref2 1.05 | locus YDR297W, strain sur2, active compounds read low 1.02 | locus YDR318W, strain mcm21, active compounds read low 1.02 | locus YDR334W, strain swr1, active compounds read low 1 | locus YDR335W, strain msn5, active compounds read low 1.02 | locus YDR388W, active compounds read low 1.03 | locus YDR392W, strain spt3, active compounds read low 0.951 | locus YDR502C, strain sam2, active compounds read low 1.02 | locus YEL003W, strain gim4, active compounds read low 1.01 | locus YEL037C, strain rad23, active compounds read low 1.01 | locus YEL061C, strain CIN8 (second series), active compounds read low 1.01 | locus YEL061C, strain CIN8, active compounds read low 0.963 | locus YER015W, strain faa2, active compounds read low 1.02 | locus YER016W, strain bim1, active compounds read low 1 | locus YER110C, active compounds read low 1.03 | locus YER111C, strain swi4, active compounds read low 1.01 | locus YER155C, strain BEM2 (second series), active compounds read low 1.07 | locus YER155C, strain BEM2, active compounds read low 1.01 | locus YER167W, strain BCK2, active compounds read low 1.01 | locus YFR010W, strain ubp6, active compounds read low 1.02 | locus YGL078C, strain dbp3, active compounds read low 1.03 | locus YGL086W, strain mad1, active compounds read low 0.998 | locus YGL167C, strain pmr1, active compounds read low 1.03 | locus YGL173C, strain kem1, active compounds read low 1.02 | locus YGL227W, strain vid30, active compounds read low 0.997 | locus YGL240W, strain doc1, active compounds read low 1.05 | locus YGL248W, strain PDE1, active compounds read low 1.01 | locus YGL253W, strain hxk2, active compounds read low 0.97 | locus YGR078C, strain PAC10, active compounds read low 0.984 | locus YGR135W, strain pre9, active compounds read low 1.02 | locus YGR252W, strain gcn5, active compounds read low 1 | locus YHR013C, strain ard1, active compounds read low 1.01 | locus YHR027C, strain rpn1, active compounds read low 1.01 | locus YHR030C, strain SLT2, active compounds read low 0.996 and 1.06 | locus YHR079C, strain IRE1 (second series), active compounds read low 1.03 | locus YHR079C, strain IRE1, active compounds read low 1.08 | locus YHR094C, strain hxt1, active compounds read low 1.03 | locus YHR129C, strain ARP1, active compounds read low 1 | locus YHR142W, strain chs7, active compounds read low 1 | locus YHR200W, strain rpn10, active compounds read low 1.02 | locus YIL066C, strain RNR3, active compounds read low 1 | locus YIL073C, strain SPO22, active compounds read low 1.05 | locus YIL125W, strain kgd1, active compounds read low 1.02 | locus YIR030C, strain dcg1, active compounds read low 1.02 | locus YJL092W, strain hpr5, active compounds read low 1.01 | locus YJL095W, strain BCK1 (second series), active compounds read low 0.996 | locus YJL095W, strain BCK1, active compounds read low 1 and 1.02 | locus YJL115W, strain asf1, active compounds read low 1.02 | locus YJL129C, strain trk1, active compounds read low 1.02 | locus YJL134W, strain LCB3, active compounds read low 1 | locus YJL154C, strain vps35, active compounds read low 1.02 | locus YJL164C, strain tpk1, active compounds read low 0.983 | locus YJL166W, strain qcr8, active compounds read low 1.04 | locus YJL168C, strain set2, active compounds read low 1.02 | locus YJL187C, strain SWE1 (second series), active compounds read low 1 | locus YJL187C, strain SWE1, active compounds read low 1.02
